# Experimental data: PubChem BioAssay (NCI)
# The panel holds about 79,000 compounds, 15% with a hit somewhere; the sample as a whole holds those more often. Values without a mark were called inactive. Active and inactive are the calls of the source. Rule as the data show it: active = growth inhibition above about 70%; inactive = the rest.
# Test: NCI Yeast Anticancer Drug Screen. Data for the rad50 strain (AID 155);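 also: 0% = growth of vehicle-only cultures of the same strain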
# Conditions: S. cerevisiae rad50 strain growth inhibition; at 50.0 µM; active compounds read high
# How it was run: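 Genetically altered yeast (DNA repair pathway); compound treatment; growth inhibition vs vehicle ctrl.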
row,Compound,growth inhibition
1,COc1cccc(C2=NC(C(C)C)CO2)c1OC (stereo not given),-11.3%
2,CC(N)CCN (stereo not given),3.7%
3,NNC(=O)c1c[nH]c2ccccc2c1=O,3.7%
4,CCOC(=O)C(Cc1c[nH]c2ccccc12)NC(C)=O (stereo not given),22.2%
5,COc1ccc(C2c3cc4c(cc3OC(N3CCOCC3)C2C)OCO4)cc1 (stereo not given),-12.4%
6,COC(C)CC(=O)O (stereo not given),-25.8%
7,O=C(c1ccc(Cl)c(Cl)c1)n1c2ccccc2c2ccccc21,-0.65%
8,CCOC(=O)NC(=S)Nc1cn(C)cc1[N+](=O)[O-],3.2%
9,O=C(O)c1c(Br)c(Br)c(Br)c(Br)c1C(=O)Nc1ccc(Cl)c(Cl)c1,-1.05%
10,CN(C(=O)CCC1OCCO1)c1cc([N+](=O)[O-])ccc1OCc1ccccc1,22.1%
11,OC(CN1CCc2ccccc2C1)c1ccccc1 (stereo not given),42.5%
12,OC(CNc1ccc(Cl)cc1)CN1CCOCC1 (stereo not given),77.7% (active)
13,O=C1CSC2=NC3=C(COC/C3=C\c3ccc(F)cc3)C(c3ccc(F)cc3)N12 (stereo not given),16.6%
14,CC(CCC(=O)CS(C)=O)C1CCC2C3CCC4CCCCC4(C)C3CCC12C (stereo not given),34.1%
15,O=C(C(c1ccccc1)C(F)(F)F)N1CCCC1 (stereo not given),7.4%
16,CN(N)c1cnn(-c2ccccc2)c(=O)c1Cl,-37.2%
17,C=CCCCCCCCCC(=O)N1CCN(C)CC1,46.1%
18,CC(=O)Nc1cccnc1,-18.1%
19,C[C@@H]1C(=O)OCC2=C3C[C@@H](CC[C@@]3(C)C=CC2=O)[C@H](C)C(=O)OCC2=C3C[C@H]1CC[C@@]3(C)C=CC2=O,4.3%
20,NC(=O)c1cn[nH]c1N,4.05%

row,Compound,growth inhibition
1,Cc1ccccc1S(=O)(=O)NSc1ccccc1[N+](=O)[O-],28.2%
2,O=C(O)c1ccc2sc3ccccc3c(=O)c2c1,14.9%
3,O=c1[nH]cc(C(F)(C(F)(F)F)C(F)(F)F)c(=O)[nH]1,-21.9%
4,CC(=O)Nc1ccc(C(=O)NN2C(=O)C(Cl)C2c2ccccc2O)cc1 (stereo not given),-24.8%
5,S=C(Nc1ccccc1)c1ccccc1,-23.2%
6,CCCCNS(=O)(=O)CCCC,22.2%
7,OC1=CC(=S)NC2CCCCC12 (stereo not given),32.2%
8,CCC(=O)/C=C/C1=C(C)CCCC1(C)C,-9.95%
9,C=C1C(=O)OC2C1CCC(C)=C1C(=O)C=C(C)C12 (stereo not given),-24.3%
10,CCCCCCCCCCCCCCCCCC(=O)N/N=C/c1ccccc1,1%
11,O=C(O)c1ccc(C2COc3ccc(Cl)cc3C2)cc1 (stereo not given),-10.8%
12,CC(C)Oc1ccc(CCOC(=O)Nc2cccc3ccccc23)cc1,-0.5%
13,O=[N+]([O-])c1ccc(-c2nc3ccncc3[nH]2)cc1,-22.6%
14,CCOC(=O)C(Cc1ccccc1Cl)(Cc1ccccc1Cl)c1ccccc1,7.15%
15,CCCCN(CCCC)CC(O)c1cc(-c2ccc(Cl)cc2)nc2c(Cl)cc(Cl)cc12 (stereo not given),26.4%
16,CCCC(O)CNCc1ccc2ncccc2c1 (stereo not given),-20.4%
17,O=S(=O)(Oc1ccc(Cl)cc1)c1cccc(S(=O)(=O)Oc2ccc(Cl)cc2)c1,12.8%
18,COP(=O)(OC)C1c2cc(Cl)ccc2-c2c(Cl)cc(Cl)cc21 (stereo not given),88.8% (active)
19,CC(=O)Oc1ccc(-c2ccccc2)cc1,23.3%
20,NNC(=O)C1=NN(c2ccccc2)C(=O)C1,39.3%

# Test: NCI Yeast Anticancer Drug Screen. Data for the mec2-1 strain (AID 157)
# Conditions: S. cerevisiae mec2-1 strain, at 50.0 µM, active compounds read high
# How it was run: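 Compounds were applied to mec2-1 yeast cells. Their growth was then compared with that of vehicle-treated cultures to give growth inhibition.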
row,Compound,growth inhibition [%]
1,COc1cccc(C2=NC(C(C)C)CO2)c1OC (stereo not given),-16.4
2,CC(N)CCN (stereo not given),11.2
3,NNC(=O)c1c[nH]c2ccccc2c1=O,13.1
4,CCOC(=O)C(Cc1c[nH]c2ccccc12)NC(C)=O (stereo not given),28.6
5,COc1ccc(C2c3cc4c(cc3OC(N3CCOCC3)C2C)OCO4)cc1 (stereo not given),-22.1
6,COC(C)CC(=O)O (stereo not given),-28.2
7,O=C(c1ccc(Cl)c(Cl)c1)n1c2ccccc2c2ccccc21,-47.5
8,CCOC(=O)NC(=S)Nc1cn(C)cc1[N+](=O)[O-],-5.9
9,O=C(O)c1c(Br)c(Br)c(Br)c(Br)c1C(=O)Nc1ccc(Cl)c(Cl)c1,5.15
10,CN(C(=O)CCC1OCCO1)c1cc([N+](=O)[O-])ccc1OCc1ccccc1,-1.05
11,OC(CN1CCc2ccccc2C1)c1ccccc1 (stereo not given),8.05
12,OC(CNc1ccc(Cl)cc1)CN1CCOCC1 (stereo not given),15.2
13,O=C1CSC2=NC3=C(COC/C3=C\c3ccc(F)cc3)C(c3ccc(F)cc3)N12 (stereo not given),28.3
14,CC(CCC(=O)CS(C)=O)C1CCC2C3CCC4CCCCC4(C)C3CCC12C (stereo not given),-20.4
15,O=C(C(c1ccccc1)C(F)(F)F)N1CCCC1 (stereo not given),-7.8
16,CN(N)c1cnn(-c2ccccc2)c(=O)c1Cl,-48
17,C=CCCCCCCCCC(=O)N1CCN(C)CC1,-14
18,CC(=O)Nc1cccnc1,-3.85
19,C[C@@H]1C(=O)OCC2=C3C[C@@H](CC[C@@]3(C)C=CC2=O)[C@H](C)C(=O)OCC2=C3C[C@H]1CC[C@@]3(C)C=CC2=O,-3.7
20,NC(=O)c1cn[nH]c1N,6.2

row,Compound,growth inhibition [%]
1,Cc1ccccc1S(=O)(=O)NSc1ccccc1[N+](=O)[O-],-5.25
2,O=C(O)c1ccc2sc3ccccc3c(=O)c2c1,32.8
3,O=c1[nH]cc(C(F)(C(F)(F)F)C(F)(F)F)c(=O)[nH]1,-18.9
4,CC(=O)Nc1ccc(C(=O)NN2C(=O)C(Cl)C2c2ccccc2O)cc1 (stereo not given),-16.3
5,S=C(Nc1ccccc1)c1ccccc1,-16.5
6,CCCCNS(=O)(=O)CCCC,2.4
7,OC1=CC(=S)NC2CCCCC12 (stereo not given),18.2
8,CCC(=O)/C=C/C1=C(C)CCCC1(C)C,-9.65
9,C=C1C(=O)OC2C1CCC(C)=C1C(=O)C=C(C)C12 (stereo not given),-12.5
10,CCCCCCCCCCCCCCCCCC(=O)N/N=C/c1ccccc1,-2.8
11,O=C(O)c1ccc(C2COc3ccc(Cl)cc3C2)cc1 (stereo not given),-19.8
12,CC(C)Oc1ccc(CCOC(=O)Nc2cccc3ccccc23)cc1,0.85
13,O=[N+]([O-])c1ccc(-c2nc3ccncc3[nH]2)cc1,-7.4
14,CCOC(=O)C(Cc1ccccc1Cl)(Cc1ccccc1Cl)c1ccccc1,-17.1
15,CCCCN(CCCC)CC(O)c1cc(-c2ccc(Cl)cc2)nc2c(Cl)cc(Cl)cc12 (stereo not given),5.05
16,CCCC(O)CNCc1ccc2ncccc2c1 (stereo not given),-4.2
17,O=S(=O)(Oc1ccc(Cl)cc1)c1cccc(S(=O)(=O)Oc2ccc(Cl)cc2)c1,1.6
18,COP(=O)(OC)C1c2cc(Cl)ccc2-c2c(Cl)cc(Cl)cc21 (stereo not given),67.9
19,CC(=O)Oc1ccc(-c2ccccc2)cc1,20.8
20,NNC(=O)C1=NN(c2ccccc2)C(=O)C1,12.8
